Source: PubChem
Sampled rows, rich in hits. Any-hit rate of the full collection: about 1.5%.
TrxR1 substrate: rat thioredoxin reductase 1 substrate activity; AID 588456; 0.01% of 390,000 active; purified TrxR1 substrate turnover, NADPH consumption readout; Potency, µM (titrated, usually from 114 µM), for the others: at the top dose activity change, negative = substrate turnover; note: potency is the fitted concentration of half-maximal effect; nearly all actives have a fitted effect of over 50% in size
Target sequence (O89049 whole entry, looked up): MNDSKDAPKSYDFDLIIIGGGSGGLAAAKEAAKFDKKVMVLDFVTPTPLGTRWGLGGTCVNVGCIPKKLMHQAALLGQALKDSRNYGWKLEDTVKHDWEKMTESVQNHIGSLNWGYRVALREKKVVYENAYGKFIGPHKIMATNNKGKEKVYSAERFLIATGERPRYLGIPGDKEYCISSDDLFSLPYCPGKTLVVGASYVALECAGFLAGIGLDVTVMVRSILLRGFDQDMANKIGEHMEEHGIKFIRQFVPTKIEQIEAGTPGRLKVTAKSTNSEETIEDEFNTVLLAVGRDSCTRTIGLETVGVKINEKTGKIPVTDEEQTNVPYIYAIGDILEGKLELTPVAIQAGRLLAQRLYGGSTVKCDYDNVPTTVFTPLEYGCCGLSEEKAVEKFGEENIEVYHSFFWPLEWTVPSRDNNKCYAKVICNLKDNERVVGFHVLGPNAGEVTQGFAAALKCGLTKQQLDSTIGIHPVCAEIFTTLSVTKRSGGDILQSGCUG
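Rat TrxR1, dispensed at 90 nM, was prereduced with 400 uM NADPH (final) for 5 min at ~22 deg C, then incubated with compound 15 min before 400 uM selenite. A first-read NADPH fluorescence drop versus no-compound background flagged substrates.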
mIDH1 inhibitor: blocks human mutant IDH1 R132H enzyme | O75874 | IDH1-R132H enzyme, NADPH consumption, diaphorase/resazurin fluorescence | Potency, µM (series often up to 76.6 µM), for inactives: at the highest dose activity change, negative = inhibition, usual class: inhibitors | 0.093% of 390,000 active; note: potency is the fitted concentration of half-maximal effect; nearly all actives have a fitted effect of over 65% in size
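IDH1-R132H (0.5 ug/mL) preincubated 30 min with compound, then NADPH (0.016 mM) and alpha-KG (2 mM) added; 80 min at RT, pH 7.5. Remaining NADPH coupled via diaphorase/resazurin to fluorescence (540/590 nm); concentration-response curves normalized to no-enzyme control.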
Coupling enz: coupling enzyme interference in Giardia aldolase counter-screen; coupling enzyme system counterscreen, AmpLite Red fluorescence; activity change, negative = inhibition, % at 58.2 µM, hits read low; 0.67% of 290,000 active; AID 2472; in the data active = activity change below about -30%
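Compounds tested against the coupling enzymes alone at 57.5 uM final; readout was AmpLite Red fluorescence (525/598 nm) after 20 min at RT.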
TrxR1 inh: blocks rat thioredoxin reductase 1. O89049. recombinant rTrxR1, NADPH fluorescence consumption, selenite substrate. Potency, µM (top dose mostly 114 µM), inactives show top-dose activity change, negative = inhibition, most hits filed as inhibitors. 1% of 390,000 active. AID 588453; note: potency is the fitted concentration of half-maximal effect; nearly all actives have a fitted effect of over 65% in size
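Rat TrxR1 (90 nM in the dispensed reagent) was pre-reduced with 400 uM NADPH for 5 min at room temperature, then incubated with compound for 15 min. After 400 uM selenite was added, NADPH fluorescence (Ex 340/Em 450 nm) was followed for 8 min.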
Eya2 inh: inhibitors of human Eya2 phosphatase activity; O00167; recombinant Eya2, OMFP fluorescence dephosphorylation (OMFP is methylfluorescein phosphate); Potency, µM (doses to about 76.9 µM), for inactives: at the top dose activity, negative = inhibition, usual class: inhibitors; 0.006% of 330,000 active; note: potency is the fitted concentration of half-maximal effect
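Eya2 (0.2 uM) preincubated 10 min at ambient with compound, then OMFP substrate added at 50 uM; 10 min reaction in 50 mM HEPES pH 7.5, 50 mM NaCl, 5 uM MgCl2, 0.05% BSA, 1 mM DTT. Fluorescence read at Ex 485/Em 525 nm.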
Active calls of the source: *; [ ] = dose if it differs, or a comment. Unless noted, calls come from the whole dose curve; as a rule, active = well fitted curve in the direction sought with a large enough effect; inconclusive = small, poorly fitted or top-dose-only effect, or another doubt; inactive = no such curve, though single readings can be large; an effect the other way counts as inactive or inconclusive. % is set by controls: 0 for no effect and ±100 for the full control effect.

`C#CCOCCOCCOCCNc1nc(N2CCN(C(=O)CCCCCCCCCCNC(=O)Cn3cc(CCCCCN)nn3)CC2)nc(N2CCN(C(=O)CCCCCCCCCCNC(=O)Cn3cc(CCCCCN)nn3)CC2)n1` gave TrxR1 substrate 4%, mIDH1 inhibitor -1%[38.3 µM], TrxR1 inh 11µM* and Eya2 inh -34%.
For Cc1ccc(NC(=O)CN2CCCN(S(=O)(=O)c3ccc(Br)s3)CC2)cc1 the results were TrxR1 substrate -9%, mIDH1 inhibitor 2%, Coupling enz -1, TrxR1 inh 71µM* and Eya2 inh -36%.
Screening COc1ccc(C(=O)COC(=O)CCS(=O)(=O)c2ccc(C)cc2)c(OC)c1 returned TrxR1 substrate -8%, mIDH1 inhibitor 3%, TrxR1 inh -7% and Eya2 inh 1%.
`CCN1CCN(Cc2c(O)ccc3c(C)cc(=O)oc23)CC1` gave TrxR1 substrate 896%, mIDH1 inhibitor 2%, Coupling enz 1, TrxR1 inh inconclusive and Eya2 inh 2%.
`CCn1c2ccccc2c2cc(NC(=O)c3coc(=O)c(Br)c3)ccc21` gave Coupling enz 0 and Eya2 inh 14%.
Cc1sc2ccccc2[n+]1C was read as TrxR1 substrate 5% and TrxR1 inh 68%.
For Cc1cc(=O)oc2cc(NC(=O)[C@H](CCCCN)NC(=O)[C@H](CC3CCCCC3)NC(=O)OCC3c4ccccc4-c4ccccc43)ccc12 the results were Coupling enz -2.
`CN(C)c1ccc(N2CN=C3SCC(=O)N3C2)cc1` gave TrxR1 substrate -3%[57.1 µM], mIDH1 inhibitor 29%, Coupling enz -51*, TrxR1 inh inconclusive and Eya2 inh -3%.
`CCN(CC)C(NC(=O)Cc1ccccc1)C(Cl)(Cl)Cl` (centres undefined) gave TrxR1 substrate 11%, mIDH1 inhibitor 16%, Coupling enz 3, TrxR1 inh 7.9µM* and Eya2 inh 4%.
For Oc1c(C(Nc2ccccn2)c2ccccc2)ccc2cccnc12 (centres undefined) the results were TrxR1 substrate -4% and TrxR1 inh 50µM*.
For C/C=C(/C)C(=O)O[C@H]1C[C@@]2(C)O[C@H]2[C@@H](OC(C)=O)C2(C)CC[C@@](O)(C(C)C)C12 (some centres undefined) the results were Coupling enz 0.
`CCOC(=O)c1nn(-c2ccccc2C)c(=O)c(C#N)c1C` gave TrxR1 substrate -7%, mIDH1 inhibitor 0%, Coupling enz -23, TrxR1 inh -8% and Eya2 inh -2%.
For COc1cc(NS(=O)(=O)c2ccc(NC(=S)NC(=O)/C=C/c3ccco3)cc2)ncn1 the results were TrxR1 substrate -17%, mIDH1 inhibitor -8%, Coupling enz 1, TrxR1 inh 56µM* and Eya2 inh 1%.
Screening COc1cc([C@@H]2c3cc4c(cc3[C@@H](O[C@@H]3O[C@H]5CO[C@@H](C)O[C@@H]5[C@@H](O)[C@H]3O)[C@@H]3COC(=O)[C@@H]23)OCO4)cc(OC)c1O returned Coupling enz -49*.
For Cc1ccc(CN(C)C(=O)c2ccc3c(c2)NC(=O)CS3)o1 the results were TrxR1 substrate -2%, mIDH1 inhibitor 0%, Coupling enz 0, TrxR1 inh 18µM* and Eya2 inh -9%.
For C#CCOCCOCCOCCNc1nc(N2CCN(C(=O)[C@H](CCCCN)n3cc(CN)nn3)CC2)nc(N2CCN(C(=O)[C@H](CCCCN)n3cc([C@@H](N)[C@H](C)CC)nn3)CC2)n1 the results were TrxR1 substrate 12%, mIDH1 inhibitor 10%, TrxR1 inh 45µM* and Eya2 inh 2%.
`CC1CCCCC1NC(=O)NC(=O)CCl` (centres undefined) gave TrxR1 substrate 5%, mIDH1 inhibitor 6%, Coupling enz -4, TrxR1 inh 40µM* and Eya2 inh -1%.
`CCOc1ccc(/C=C/c2ccc3ccccc3[n+]2C)cc1OCC` gave TrxR1 substrate -12% and TrxR1 inh inconclusive.
Screening CC(C)(C)OC(=O)N1CC=C2C(C#N)=C(N)C(C#N)(C#N)[C@H](c3cccnc3)[C@H]2C1 returned TrxR1 substrate 18%, mIDH1 inhibitor inconclusive, Coupling enz -12, TrxR1 inh 40µM* and Eya2 inh -3%.
